# This is a sample that favours compounds with a hit; in the whole collection about 4.7% have one here.
# D1 PAM = Potentiators of Human D1 Dopamine Receptor: qHTS. 0.036% of 360,000 active. potentiation, % at 10 µM. D(1A) dopamine receptor (Homo sapiens), P21728. HEK293 TREx D1 cells, calcium flux, dopamine EC20 potentiation; in the data active = potentiation above about 30%; note: 0% is about no effect
# D1 agonist = Allosteric Agonists of the Human D1 Dopamine Receptor: qHTS. 1% of 360,000 active. HEK293 T-REx D1 cells, calcium flux, agonist mode. D(1A) dopamine receptor (Homo sapiens), P21728. activation, % at 2 µM; note: 0% is about no effect
#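 Agonism was scored from calcium flux recorded over 180 s (1 read/s) after pintool compound addition, following a 10-cycle baseline. Cells were inducible force-coupled HEK293 TREx D1, plated overnight at 30 C and loaded with no-wash calcium dye.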
# D1 antagonist = Antagonist of Human D 1 Dopamine Receptor: qHTS; D(1A) dopamine receptor (Homo sapiens), P21728; HEK293 TREx D1 cells, calcium flux, dopamine EC80; active compounds read low; activity change, negative = inhibition, % at 10 µM; 3.2% of 360,000 active; AID 504652, 2011; in the data active = activity change below about -30%; note: % is set by controls: 0 for no effect and ±100 for the full control effect
#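 Compound effects on dopamine-evoked calcium signalling were measured in tetracycline-induced HEK293 Trex D1 cells. Dopamine at EC80 followed a 180 s compound pre-read, and fluorescence was tracked kinetically for 180 s more.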
# TRHR ag = qHTS for Small Molecule Agonists and Allosteric Enhancers of Human TRH Receptor: Primary Screen for Agonists; Thyrotropin-releasing hormone receptor (Homo sapiens), P34981; TRHR cells, calcium flux fluo-8, FDSS agonist mode; activation, % at 2 µM; 0.18% of 360,000 active; AID 493084, 2011; note: 0% is about no effect
# Target sequence (P34981 whole entry, looked up): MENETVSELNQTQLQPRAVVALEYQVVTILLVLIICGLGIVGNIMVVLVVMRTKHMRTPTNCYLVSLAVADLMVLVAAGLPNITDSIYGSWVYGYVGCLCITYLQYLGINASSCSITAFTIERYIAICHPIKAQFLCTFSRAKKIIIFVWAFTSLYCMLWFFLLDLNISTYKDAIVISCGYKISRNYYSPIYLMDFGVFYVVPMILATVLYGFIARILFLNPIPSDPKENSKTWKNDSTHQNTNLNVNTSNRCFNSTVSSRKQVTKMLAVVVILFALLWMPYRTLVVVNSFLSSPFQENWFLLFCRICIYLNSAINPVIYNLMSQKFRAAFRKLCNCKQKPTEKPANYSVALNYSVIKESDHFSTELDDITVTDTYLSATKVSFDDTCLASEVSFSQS
#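 Fluo-8-loaded TRHR cells; 10 s baseline, compound added, kinetic Ca2+ fluorescence read 1/s, agonist mode.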
# TRHR enhancer = qHTS for Small Molecule Agonists and Allosteric Enhancers of Human TRH Receptor: Primary Screen for Enhancers; Thyrotropin-releasing hormone receptor (Homo sapiens), P34981; TRHR cells, fluo-8 calcium fluorescence, EC20 TRH enhancement; enhancement, % at 2 µM; 0.66% of 360,000 active; in the data active = enhancement above about 30%; note: 0% is about no effect
#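 TRHR-expressing cells loaded with fluo-8 calcium dye were read kinetically (ex 480/em 530) during compound addition, then stimulated with an EC20 of TRH (10 nM final). Enhancement of the Gq-mediated intracellular calcium response was scored.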
# * hit, by the source's call; · = no result given. Cut-off read from the data, not from the text of the source, unless noted: active = activation above about 30%; inactive = the rest.
SMILES,D1 PAM,D1 agonist,D1 antagonist,TRHR ag,TRHR enhancer
Cc1c(C(=O)Nc2cccc(F)c2)sc2nc(-c3cc4ccccc4oc3=O)[nH]c(=O)c12,4,-1,-36*,0,4
COc1ccc(S(=O)(=O)N2CCC(C(=O)NCc3ccc(C)cc3)CC2)cc1,1,0,16,0,4
COc1cc(C)c(Cl)c(C)c1S(=O)(=O)NC1CC(C)(C)NC(C)(C)C1,-4,8,-5,1,39*
CCCN(CCC)CCNS(=O)(=O)c1ccc2c(c1)oc(=O)n2C,-6,3,-9,-2,-4
O/C(=C\c1ccc2ccccc2n1)c1ccc(O)cc1O,-4,71*,12,16,4
CC1(c2ccc(Cl)cc2)NC(=O)N(CC(=O)N2CCc3ccccc3C2)C1=O (configuration not stated),1,32*,28,4,5
Cc1ccc(Cl)cc1NC(=O)C(=O)NCC(c1cccnc1)N1CCc2ccccc21 (configuration not stated),-3,2,48,-1,-2
CCOC(=O)c1cnc2c(C)c(Cl)ccc2c1Nc1ccc(S(=O)(=O)Nc2ncccn2)cc1,-5,3,-39*,-1,0
O=c1c2nccnc2[nH]c(=S)n1Cc1ccccc1,0,6,7,0,5
CC(=O)c1ccc(NC(=O)c2ccc3c(=O)n4c(nc3c2)CCCCC4)cc1,-4,10,-45*,0,0
Cc1ccc2c(c1)-c1nc(-c3ccc4c(c3)NC(=O)CO4)cc(-c3ccc(F)cc3)c1CO2,-3,0,5,0,1
Cc1ccc(N(CC(=O)N2CCN(c3cccc(C)c3C)CC2)S(=O)(=O)c2c(C)nn(C)c2C)cc1,0,3,-43*,-1,0
CCOc1ccc(OCC)c(NS(=O)(=O)c2ccc3c(c2)CCCN3C(C)=O)c1,-3,2,-14,-1,-2
CCOc1ccc(NC(=O)N2CCN(Cc3ccc4c(c3)OCO4)CC2)cc1,-9,2,-78*,-2,1
CCC1(c2ccc(Cl)cc2)NC(=O)N(Cc2ccc(C(=O)OC)cc2)C1=O (configuration not stated),-5,30,-31*,12,8
O=C1c2ccccc2C(O)(Cc2ccccc2)N1CCCN1CCOCC1 (configuration not stated),-2,2,-77*,-1,-7
COc1cccc(NC(=S)NN2CCN(C)CC2)c1,-10,1,3,0,1
CCC1(c2ccc(OC)cc2)NC(=O)N(CC(=O)N2CCc3ccccc32)C1=O (configuration not stated),-5,39*,6,7,-1
CS(=O)(=O)N1CCc2cc(C(=O)NC3CC3)ccc21,-3,4,-37*,0,-7
O=c1[nH]c(-c2ccccn2)nc2sc(-c3ccccc3)cc12,3,7,-31*,1,1
O=C(NCCCN1CCN(c2ccccc2F)CC1)c1ccc2nc(Cc3ccccc3)oc2c1,-4,26,-49*,1,0
Cc1ccc(CCNC(=O)c2cccc(Nc3nc4ccccc4nc3-n3nc(C)cc3C)c2)cc1,-3,1,-5,1,2
CC(=O)c1ccc(NS(=O)(=O)c2c(C)cc(C)cc2C)cc1,-1,4,-5,0,3
Cc1ccc(Sc2cnn(-c3ccccc3)c(=O)c2Cl)cc1,1,4,-20,0,-8
CC(C)CCNC(=O)C1CC(c2cccc(F)c2)=NO1 (configuration not stated),4,5,15,-1,1

# High-throughput results (PubChem BioAssay)
